# According to ChEMBL document CHEMBL1157539, “Thousands of chemical starting points for antimalarial lead identification” (Nature, 2010):
# Tested on: HepG2
# Assay: GSK_TCMDC: Percent inhibition of human HepG2 cell line. Test compounds present at 10uM.
# Assay type: functional
row,Compound,Inhibition [%]
1,Cc1ccc(NC(C)C(=O)Nc2ccc(C#N)cc2)cc1S(=O)(=O)N1CCCCC1 (stereo not given),11
2,CCOc1c(CCNCCCCNCCc2ccc3ccccc3c2OCC)ccc2ccccc12.CS(=O)(=O)O,100
3,COc1cc(CNCCCNc2nc(=O)c3sccc3[nH]2)c2[nH]cc(Cl)c2c1.CS(=O)(=O)O,29
4,COc1ccc2c(=O)c(I)c(C)[nH]c2c1,27
5,COCCNc1nc(N2CCC(CNC(=O)c3ccc(-c4ccc(C(=O)N(C)C)cc4C)cc3)CC2)nc2cc(OC)c(OC)cc12,12
6,CCCc1ccc(NC(=O)c2cccc(CN3CCCN(Cc4cccc(O)c4)CC3)c2)cc1.O=C(O)C(F)(F)F,15
7,Cc1cc(C2CCN(CCCCNC(=O)c3ccc(NC(=O)c4ccc(Cl)cc4)cc3)CC2)c(C)cc1OCc1ccccn1.Cl,18
8,COc1ccc(CNC(=O)NC2CCN(c3ccnc(Nc4ccc(F)cc4)n3)C2)cc1 (stereo not given),4
9,Cc1ccc(Oc2ccc(CNc3nc(Nc4cccc(F)c4)nc(Nc4cccc(F)c4)n3)cc2)cc1,0
10,CN1CC[C@@H](Oc2cc(NC(=O)Nc3ccc(Cl)c(C(F)(F)F)c3)ccc2Cl)C1,17
11,Cc1[nH]c2ccc(C#N)cc2c(=O)c1Br,2
12,Cc1[nH]c(C)c(-c2ccc(-c3ccccc3F)nc2)c(=O)c1Br,2
13,O=C(NC1CCCCN(Cc2ccccc2O)C1)c1ccc(-c2ccccc2)cc1.O=C(O)C(F)(F)F (stereo not given),21
14,CCCn1c(O)nnc1SCC(=O)Nc1cc(Cl)ccc1Cl,0
15,CCN1CCC(NCc2ccc(-c3ccc(Cl)cc3)cc2)CC1,25
16,NCC1CCCN1Cc1ccc(-c2cccc(-c3nc4cc(C(F)(F)F)ccc4[nH]3)c2)cc1.O=C(O)C(F)(F)F (stereo not given),24
17,Cn1nccc1C(=O)NCCNCc1ccc(-c2cccc(-c3nc4cc(C(F)(F)F)ccc4[nH]3)c2)cc1.O=C(O)C(F)(F)F,51
18,Cc1ccc(Nc2nccc(N(C)c3ccc4c(c3)nc(NC(=O)Cc3ccc(Cl)c(Cl)c3)n4C)n2)cc1S(N)(=O)=O.O=C(O)C(F)(F)F,71
19,C=CCOc1ccc2ccccc2c1CNCCCCCCNCc1c(OCC=C)ccc2ccccc12.CS(=O)(=O)O,99
20,O=C(NCCN1CCOCC1)c1ccc(-c2ccc(CNCCCc3ccccc3)cc2)nc1.O=C(O)C(F)(F)F,0
21,CC(C)NCc1ccc(-c2cccc(NC(=O)c3cccc(C#N)c3)c2)cc1.O=C(O)C(F)(F)F,9
22,COc1ccc2nccc([C@@H](O)CN3CCC(NS(=O)(=O)c4cc5c(cc4Cl)SCC(=O)N5)CC3)c2c1.O=C(O)C(=O)O,5
23,O=C(NC1CCN(Cc2ccccc2)C1)c1ccc(Nc2ccc(Br)cc2)nc1.O=C(O)C(F)(F)F (stereo not given),19
24,Cc1cc(CNCCCCCCNCc2ccc(Cl)cc2)ccc1O,23
25,O=C(Nc1ccc2c(c1)OCO2)c1cc(-c2cccnc2)nc2ccc(Cl)cc12,9
26,O=C(Nc1ccc(C(F)(F)F)cc1)c1ccc(S(=O)(=O)NCC2CCCN(CC3CCCCC3)C2)cc1.O=C(O)C(F)(F)F (stereo not given),44
27,Cc1ccc(-c2cc(C(=O)Nc3ccc(S(=O)(=O)N4CC(C)OC(C)C4)cc3)[nH]n2)c(O)c1 (stereo not given),16
28,Cc1ccc(F)c(OCC2CCCN(c3ccc(C(=O)NC4CC4)cn3)C2)c1 (stereo not given),3
29,COC(=O)c1cccc(OCCNC2CCN(C[C@H](O)c3ccnc4ccc(OC)cc34)CC2)c1.O=C(O)C(=O)O,0
30,Cc1cc(NCc2ccc(F)cc2)nc2cc(O)ccc12,14
